Data as given in PubChem BioAssay (NCATS).
Results filed as inconclusive are left out. Activity calls are given as the source filed them. Unless noted, the call rests on the fitted dose curve; in most records, active means well fitted curve in the direction sought with a large enough effect; inconclusive means small, poorly fitted or top-dose-only effect, or another doubt; inactive means no such curve, though single readings can be large; an effect the other way counts as inactive or inconclusive.

Assays:
[1] = Validation of Assay for Modulators of Lamin A Splicing (AID 1459; active means well fitted curve in the direction sought with a large enough effect in the signal ratio; the % refers to the signal ratio;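 further: cells exposed to compound for two days before reading; 0% is about no effect; ratio rise marks activators and ratio drop marks inhibitors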)
In short: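 S3 HeLa stably expressing lamin A-EGFP splicing minigene and DsRed2, 600 cells/well in Opti-MEM with 2% FBS, treated 48 h at 37C; laser-scanning cytometry gives GFP/RFP total intensity ratio; ancitabine positive control, 0.5% DMSO vehicle.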

[2] = target: DNA repair nuclease/redox regulator APEX1 (Homo sapiens) (UniProt P27695); experiment: qHTS Validation Assay for Inhibitors of the Human Apurinic/apyrimidinic Endonuclease 1 (APE1) (AID 1705;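 further: TAMRA fluorescence gain over two minutes as APE1 cuts a quenched THF abasic duplex; on the % scale 0 is the no-effect control and ±100 the full control effect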)
Sequence of DNA repair nuclease/redox regulator APEX1 (Homo sapiens) (P27695 whole entry, looked up): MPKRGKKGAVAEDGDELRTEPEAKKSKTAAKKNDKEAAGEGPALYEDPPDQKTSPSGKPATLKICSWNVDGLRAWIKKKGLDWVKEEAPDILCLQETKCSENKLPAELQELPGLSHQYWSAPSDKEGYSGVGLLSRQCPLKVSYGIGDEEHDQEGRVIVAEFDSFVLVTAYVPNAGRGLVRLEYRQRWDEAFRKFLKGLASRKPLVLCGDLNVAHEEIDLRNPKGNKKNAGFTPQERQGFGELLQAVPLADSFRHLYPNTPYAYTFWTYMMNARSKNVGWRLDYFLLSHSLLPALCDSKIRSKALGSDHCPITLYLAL
In short: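 Fluorogenic double-stranded THF abasic-site substrate (5'-TAMRA/3'-BHQ-2), 50 nM final. Enzyme preincubated with compound 15 min at room temperature, then substrate added. Kinetic fluorescence (ex 525/em 598 nm) read three times at 60 s intervals; activity taken as third-minus-first read difference.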

[3] = Counterscreen for APE1 Inhibitors: Fluorescent Dye Displacement Validation Assay (AID 1707);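 further: plate controls were ThO with dsDNA and no compound for no effect and ThO without dsDNA for full effect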
In short: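 Thiazole Orange displacement from dsDNA: 250 nM ThO with 50 nM TAMRA-labelled abasic-site (tetrahydrofuran) duplex in 50 mM Tris-HCl pH7.5, 50mM NaCl, 2 mM MgCl2, 0.01% Tween-20. Loss of endpoint fluorescence (ex 480 nm, em 540 nm) flags DNA binders.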

[4] = qHTS for differential inhibitors of proliferation of Plasmodium falciparum line 7G8 (AID 1815);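 further: potency means the concentration at half of the fitted maximal effect; parasite growth measured after three days of incubation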
[5] = qHTS for differential inhibitors of proliferation of Plasmodium falciparum line GB4 (AID 1816); conditions: Potency: Plasmodium falciparum GB4 proliferation inhibition;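 further: potency means the concentration at half of the fitted maximal effect; parasite growth measured after 72 h incubation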
[6] = qHTS for differential inhibitors of proliferation of Plasmodium falciparum line D10 (AID 1877);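 further: parasites grown with compound for 72 h before DNA staining; plate controls were vehicle wells for no effect and reference inhibitor wells for full effect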
[7] = qHTS for differential inhibitors of proliferation of Plasmodium falciparum line W2 (AID 1883); conditions: Potency: Plasmodium falciparum W2 proliferation inhibition;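 further: potency means the concentration at half of the fitted maximal effect; parasites grown with compound for 72 h before lysis and staining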
[8] = qHTS for differential inhibitors of proliferation of Plasmodium falciparum line HB3 (AID 1886); conditions: Potency: Plasmodium falciparum HB3 proliferation inhibition;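 further: parasites grown with compound for 72 h before SYBR Green readout; plate controls were vehicle for no effect and reference inhibitor for full effect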
[9] = target: Ferritin light chain (Equus caballus) (UniProt P02791); experiment: qHTS Validation Assay for Identification of Novel General Anesthetics (AID 2323); further: on the % scale 0 is the no-effect control and ±100 the full control effect
Sequence of Ferritin light chain (Equus caballus) (P02791 2-175 limits assumed): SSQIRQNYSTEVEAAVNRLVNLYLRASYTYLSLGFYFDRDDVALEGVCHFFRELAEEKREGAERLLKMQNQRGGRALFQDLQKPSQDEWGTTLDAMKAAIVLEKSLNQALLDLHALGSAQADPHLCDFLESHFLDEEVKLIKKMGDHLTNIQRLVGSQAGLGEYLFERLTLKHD
In short: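 Horse-spleen apoferritin (10 uM) in PBS with 50% saturated 1-aminoanthracene; compounds pin-transferred, 10 min at room temperature. Fluorescence read at 380/535 nm, normalized to free 1-AMA and 1-AMA/apoferritin values; four-parameter Hill fit.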

[10] = target: ATP-dependent DNA helicase Q1 (Homo sapiens) (UniProt P46063); experiment: qHTS Validation Assay for Inhibitors of RecQ-Like Dna Helicase 1 (RECQ1) (AID 2353);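 further: plate controls were DMSO vehicle for no effect and enzyme-free control for full effect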
Sequence of ATP-dependent DNA helicase Q1 (Homo sapiens) (P46063 whole entry, looked up): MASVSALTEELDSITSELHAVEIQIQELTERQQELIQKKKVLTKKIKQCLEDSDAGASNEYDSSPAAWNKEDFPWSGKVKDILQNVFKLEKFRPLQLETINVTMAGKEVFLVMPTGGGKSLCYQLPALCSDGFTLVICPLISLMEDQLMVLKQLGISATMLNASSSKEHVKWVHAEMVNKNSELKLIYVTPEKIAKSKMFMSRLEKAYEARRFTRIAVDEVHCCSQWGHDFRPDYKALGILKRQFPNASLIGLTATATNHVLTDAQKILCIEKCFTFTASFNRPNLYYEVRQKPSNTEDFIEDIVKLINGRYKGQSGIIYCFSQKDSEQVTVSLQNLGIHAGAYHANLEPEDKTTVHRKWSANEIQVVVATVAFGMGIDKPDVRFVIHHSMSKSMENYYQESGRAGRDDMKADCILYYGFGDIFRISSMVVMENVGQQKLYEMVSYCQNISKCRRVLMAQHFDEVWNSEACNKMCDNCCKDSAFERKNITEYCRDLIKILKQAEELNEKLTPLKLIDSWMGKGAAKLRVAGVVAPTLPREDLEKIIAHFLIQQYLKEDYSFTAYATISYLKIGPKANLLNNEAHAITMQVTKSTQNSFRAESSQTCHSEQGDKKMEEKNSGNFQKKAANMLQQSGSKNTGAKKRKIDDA
In short: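 50 nM RECQ1T1 preincubated 15 min with compound in Tris pH 8.0 buffer with MgCl2, DTT, Tween-20 and 2.5 ug/ml poly(dI-dC); started with 200 nM TAMRA/BHQ-2 forked duplex and 2 mM ATP. Unwinding read as fluorescence (525/598 nm), two reads 2 h apart.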

[11] = Validation screen for inhibitors of Lassa infection (AID 463096; calls by dose curve; further: on the % scale 0 is the no-effect control and ±100 the full control effect)
[12] = Validation screen for small molecules that induce DNA re-replication in MCF 10A normal breast cells (AID 463097); further: 0% is about no effect; nearly all actives have a fitted effect of over 60% in size
In short: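 MCF 10A cells exposed to compound 48 hr at 37 C, 5% CO2, then Hoechst-stained 40 min. Laser-scanning imaging of nuclear DNA content (405 nm ex, 500-530 nm em); re-replication scored as rise in nuclei with elevated fluorescence intensity.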

[13] = Quantitative high throughput screen for delayed death inhibitors of the malarial parasite plastid, 48 hour incubation (AID 488752); further: on the % scale 0 is the no-effect control and ±100 the full control effect; nearly all actives have a fitted effect of over 65% in size
In short: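 Erythrocytes infected with P. falciparum carrying an integrated firefly luciferase reporter (2% hematocrit, 0.1% parasitemia final) were exposed to compounds in RPMI 1640/0.5% Albumax for 48 h at 37 C, 5% CO2. Growth inhibition was scored as reduced luminescence.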

[14] = target: M-phase phosphoprotein 8 (Homo sapiens) (UniProt Q99549); experiment: qHTS Validation Assay for Inhibitors for MPP8 Chromodomain Interactions with Methylated Histone Tails (AID 488949); further: top concentration of the series differs between compounds; on the % scale 0 is the no-effect control and ±100 the full control effect; nearly all actives have a fitted effect of over 55% in size
In short: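 MPP8 (50 nM) was pre-bound to 50 nM biotinylated H3(1-18)K9me3 peptide in PBS pH 7.4 with 0.01% Tween-20. Compounds were then added for 30 min at room temperature, and complex disruption was read by AlphaScreen with streptavidin donor and nickel-chelate acceptor beads.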

[15] = target: Transient receptor potential cation channel subfamily V member 1 (Homo sapiens) (UniProt Q8NER1); experiment: HTS Assay for Compounds that Act as Enhancers of the Vanilloid Receptor 1 (AID 488979); further: 0% is about no effect
Sequence of Transient receptor potential cation channel subfamily V member 1 (Homo sapiens) (Q8NER1 whole entry, looked up): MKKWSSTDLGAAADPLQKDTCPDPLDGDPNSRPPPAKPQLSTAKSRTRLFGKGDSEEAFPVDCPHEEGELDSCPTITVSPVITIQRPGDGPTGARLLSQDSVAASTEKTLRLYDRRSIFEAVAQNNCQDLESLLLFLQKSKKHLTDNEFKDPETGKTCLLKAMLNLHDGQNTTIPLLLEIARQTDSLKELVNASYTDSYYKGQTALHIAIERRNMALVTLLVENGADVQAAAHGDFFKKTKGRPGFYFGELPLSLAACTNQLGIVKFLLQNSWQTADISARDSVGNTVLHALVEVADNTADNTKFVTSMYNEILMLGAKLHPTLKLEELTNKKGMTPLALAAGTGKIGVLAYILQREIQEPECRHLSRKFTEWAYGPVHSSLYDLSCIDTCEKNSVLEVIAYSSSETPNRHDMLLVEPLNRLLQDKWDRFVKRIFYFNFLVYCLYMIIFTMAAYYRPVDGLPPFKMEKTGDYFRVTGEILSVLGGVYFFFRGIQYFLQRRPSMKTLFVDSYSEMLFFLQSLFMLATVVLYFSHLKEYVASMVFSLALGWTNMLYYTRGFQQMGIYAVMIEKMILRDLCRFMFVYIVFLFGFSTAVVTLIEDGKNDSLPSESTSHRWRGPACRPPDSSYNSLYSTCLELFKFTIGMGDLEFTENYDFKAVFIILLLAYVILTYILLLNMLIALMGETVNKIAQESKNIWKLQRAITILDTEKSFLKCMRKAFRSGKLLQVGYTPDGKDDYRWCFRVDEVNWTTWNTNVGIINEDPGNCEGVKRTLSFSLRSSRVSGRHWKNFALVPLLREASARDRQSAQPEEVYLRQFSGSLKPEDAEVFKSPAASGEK
In short: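 TRPV1-expressing cells loaded with Fluo-8 calcium dye; compounds added and calcium influx read kinetically for 3 min (agonist phase), then capsaicin at EC20 added and read 2 min more for enhancement. Fluorescence ex 480/em 520 nm.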

[16] = target: Thyrotropin receptor (Homo sapiens) (UniProt P16473); experiment: qHTS Assay for Antagonists of the Thyroid Stimulating Hormone Receptor (AID 488980); further: 0% is about no effect
Sequence of Thyrotropin receptor (Homo sapiens) (P16473 whole entry, looked up): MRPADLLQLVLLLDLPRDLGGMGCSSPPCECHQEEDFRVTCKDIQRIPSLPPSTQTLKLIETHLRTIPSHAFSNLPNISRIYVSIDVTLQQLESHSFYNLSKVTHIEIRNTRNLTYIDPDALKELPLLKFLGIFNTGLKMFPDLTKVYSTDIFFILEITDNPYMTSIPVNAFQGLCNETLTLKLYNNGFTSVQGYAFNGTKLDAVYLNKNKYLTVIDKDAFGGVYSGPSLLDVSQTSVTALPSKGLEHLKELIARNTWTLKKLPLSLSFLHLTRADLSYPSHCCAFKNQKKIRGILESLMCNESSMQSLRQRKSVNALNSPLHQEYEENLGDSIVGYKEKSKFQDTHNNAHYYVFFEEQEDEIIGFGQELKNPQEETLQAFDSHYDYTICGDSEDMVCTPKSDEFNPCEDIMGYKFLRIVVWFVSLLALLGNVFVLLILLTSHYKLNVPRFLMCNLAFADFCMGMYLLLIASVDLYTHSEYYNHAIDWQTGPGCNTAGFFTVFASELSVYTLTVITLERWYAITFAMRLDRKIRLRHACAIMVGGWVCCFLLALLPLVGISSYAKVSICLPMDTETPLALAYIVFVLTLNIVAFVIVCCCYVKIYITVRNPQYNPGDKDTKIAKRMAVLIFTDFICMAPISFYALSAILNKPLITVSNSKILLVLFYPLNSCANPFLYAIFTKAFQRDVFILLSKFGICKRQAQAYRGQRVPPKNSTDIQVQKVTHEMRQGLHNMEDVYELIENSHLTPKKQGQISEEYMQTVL
In short: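 TSHR-transfected HEK293 cells (2000/well) in HEPES-buffered HBSS with 70 uM RO 20-1724 were stimulated with 4 nM TSH (EC80, final) in the presence of compound. cAMP was measured by HTRF competition after lysis and 30 min at RT.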

[17] = target: Thyrotropin-releasing hormone receptor (Homo sapiens) (UniProt P34981); experiment: qHTS for Small Molecule Agonists and Allosteric Enhancers of Human TRH Receptor: Validation Screen for Agonists (AID 493127;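 active means calcium activation more than 3 SD above the typical response in the agonist read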;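 further: intracellular calcium rise by fluo-8 fluorescence before TRH EC20 addition; 0% is about no effect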); conditions: TRH receptor agonist cell assay; at 2 µM; stronger effect = higher value
In short: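 TRHR-expressing cells were plated overnight in serum-containing medium, then loaded with fluo-8 calcium dye at room temperature for 30 min–1.5 h. After a 10 s baseline, compound was pin-transferred and calcium fluorescence (ex 480/em 530) read kinetically for agonist response.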

[18] = target: Galactokinase (Homo sapiens) (UniProt P51570); experiment: qHTS Validation Assay for Inhibitors of Human Galactokinase (GALK) (AID 493189); further: 0% is about no effect
Sequence of Galactokinase (Homo sapiens) (P51570 whole entry, looked up): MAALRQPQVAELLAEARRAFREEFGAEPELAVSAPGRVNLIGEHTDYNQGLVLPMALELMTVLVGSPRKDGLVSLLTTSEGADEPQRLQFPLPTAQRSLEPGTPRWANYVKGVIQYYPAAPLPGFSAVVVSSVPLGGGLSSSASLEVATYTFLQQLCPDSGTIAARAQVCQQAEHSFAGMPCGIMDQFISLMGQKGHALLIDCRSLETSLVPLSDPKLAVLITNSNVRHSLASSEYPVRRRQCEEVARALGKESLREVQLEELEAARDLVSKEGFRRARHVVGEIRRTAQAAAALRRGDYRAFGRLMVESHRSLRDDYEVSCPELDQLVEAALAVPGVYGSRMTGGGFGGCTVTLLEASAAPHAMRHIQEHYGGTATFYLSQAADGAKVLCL
In short: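 GALK (5 nM) with 35 uM ATP and 100 uM galactose in HEPES pH 8.0 with MgCl2, NaCl, DTT and BSA. Reaction ran 1 h at room temperature. Residual ATP read by Kinase-Glo Plus luminescence.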

[19] = target: Voltage-gated inwardly rectifying potassium channel KCNH2 (Homo sapiens) (UniProt Q12809); experiment: qHTS Assay for Small Molecule Inhibitors of the Human hERG Channel Activity (AID 588834);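 further: top concentration of the series differs between compounds; on the % scale 0 is the no-effect control and ±100 the full control effect; lower thallium flux fluorescence means stronger hERG block; nearly all actives have a fitted effect of over 50% in size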
In short: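 U2OS cells BacMam-transduced with hERG, 2000 cells/well, compound ~10 min at 37 °C before stimulation buffer. FluxOR thallium flux fluorescence read kinetically on FDSS; decrease indicates block; AC50 from Hill fits.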

[20] = target: Tumor susceptibility gene 101 protein (Homo sapiens) (UniProt Q99816); experiment: qHTS Assay for Iinhibitors of HIV-1 Budding by Blocking the Interaction of PTAP/TSG101: Hit Validation (AID 651600); further: on the % scale 0 is the no-effect control and ±100 the full control effect; nearly all actives have a fitted effect of over 70% in size
Sequence of Tumor susceptibility gene 101 protein (Homo sapiens) (Q99816 whole entry, looked up, the tested form may be a part): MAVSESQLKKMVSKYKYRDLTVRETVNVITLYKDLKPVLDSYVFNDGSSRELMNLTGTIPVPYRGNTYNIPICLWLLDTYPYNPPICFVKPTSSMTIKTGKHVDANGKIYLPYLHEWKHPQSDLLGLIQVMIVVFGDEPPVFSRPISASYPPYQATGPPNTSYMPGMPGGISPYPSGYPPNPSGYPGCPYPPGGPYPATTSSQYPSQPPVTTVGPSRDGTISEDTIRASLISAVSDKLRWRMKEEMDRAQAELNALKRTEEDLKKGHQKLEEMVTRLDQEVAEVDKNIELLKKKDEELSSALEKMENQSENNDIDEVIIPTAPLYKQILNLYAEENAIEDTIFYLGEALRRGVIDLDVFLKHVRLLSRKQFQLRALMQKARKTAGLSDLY
In short: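 Fluorescence polarization binding assay: Tsg101 binding domain (10 uM) mixed with compounds and FITC-labeled PTAP peptide (50 nM) in HEPES pH 7.5, 0.15 M NaCl, 0.01% Tween 20, EDTA, TCEP; 20 min at r.t.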

[21] = tested on: Zika virus NS2B-NS3 protease (unlinked); experiment: Optimization of GU AMC qHTS for Zika virus inhibitors: Unlinked NS2B-NS3 protease assay (AID 1347151);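 further: 0% = no-inhibitor control and -100% = no-enzyme control; nearly all actives have a fitted effect of over 80% in size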
In short: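 Noncovalent NS2B hydrophilic domain–NS3 protease complex (25 nM final) in 10 mM Tris-HCl pH 8.0, 0.01% Tween 20; AMC substrate, room temperature 15 min (~20% conversion); fluorescence change normalized, 4-parameter Hill fit.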

[22] = tested on: Zika virus NS2B-NS3 protease; experiment: Primary screen GU AMC qHTS for Zika virus inhibitors (AID 1347154);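 further: 0% = no-inhibitor control and -100% = no-enzyme control; nearly all actives have a fitted effect of over 70% in size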
In short: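 Unlinked Zika NS2B hydrophilic domain/NS3 protease domain noncovalent complex (25 nM final) in 10 mM Tris-HCl pH 8.0, 0.01% Tween 20, with AMC peptide substrate. Fluorescence (ex 340, em 450 nm) change over 15 min, room temperature; percent inhibition fitted to 4-parameter Hill equation.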

[23] = Vero cells viability qHTS for Zika virus inhibitors (AID 1347167); further: on the % scale 0 is the no-effect control and ±100 the full control effect
In short: (§1)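 Counter-screen for cytotoxicity of hits from NS2B-NS3 protease qHTS. Overnight-attached cells (2.5 x 10^5 cells/mL, DMEM/4% FBS) were dosed in titration, incubated 24 to 48 hours, then assayed by CellTiter Glo.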

[24] = HepG2 cells viability qHTS for Zika virus inhibitors (AID 1347168); further: on the % scale 0 is the no-effect control and ±100 the full control effect
In short: as §1

[25] = Tertiary RLuc qRT-PCR qHTS assay for Zika virus inhibitors (AID 1347169); further: nearly all actives have a fitted effect of over 55% in size
In short: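 Vero cells (1,000/well) infected with recombinant ZIKV-RLuc (Cambodian) at MOI 1-2 after compound addition, 48-72 hrs at 37 degrees C. Live-cell Renilla luciferase substrate added; luminescence read after 1-1.5 hrs.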

[26] = Confirmatory qHTS for small molecule stabilizers of the endoplasmic reticulum resident proteome: Secreted ER Calcium Modulated Protein (SERCaMP) assay (AID 1508628);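 further: SH-SY5Y cells given compound 16 h then thapsigargin 100 nM for 4 h; on the % scale 0 is the no-effect control and ±100 the full control effect; nearly all actives have a fitted effect of over 40% in size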
In short: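 We seeded SH-SY5Y-GLuc-SERCaMP cells, added compounds (three concentrations in the primary run, eleven up to 76.6 uM in confirmation), incubated 16 h, depleted ER calcium with thapsigargin, and read luciferase 4 h later.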

[27] = target: Nucleoprotein (Lymphocytic choriomeningitis virus (strain Armstrong)) (UniProt P09992); experiment: qHTS for Inhibitors of the Functional Ribonucleoprotein Complex (vRNP) of Lymphocytic Choriomeningitis Arenaviruses (LCMV): LCMV Primary Screen - GLuc reporter signal (AID 1347086; calls by dose curve; further: on the % scale 0 is the no-effect control and ±100 the full control effect; nearly all actives have a fitted effect of over 70% in size)
Sequence of Nucleoprotein (Lymphocytic choriomeningitis virus (strain Armstrong)) (P09992 whole entry, looked up): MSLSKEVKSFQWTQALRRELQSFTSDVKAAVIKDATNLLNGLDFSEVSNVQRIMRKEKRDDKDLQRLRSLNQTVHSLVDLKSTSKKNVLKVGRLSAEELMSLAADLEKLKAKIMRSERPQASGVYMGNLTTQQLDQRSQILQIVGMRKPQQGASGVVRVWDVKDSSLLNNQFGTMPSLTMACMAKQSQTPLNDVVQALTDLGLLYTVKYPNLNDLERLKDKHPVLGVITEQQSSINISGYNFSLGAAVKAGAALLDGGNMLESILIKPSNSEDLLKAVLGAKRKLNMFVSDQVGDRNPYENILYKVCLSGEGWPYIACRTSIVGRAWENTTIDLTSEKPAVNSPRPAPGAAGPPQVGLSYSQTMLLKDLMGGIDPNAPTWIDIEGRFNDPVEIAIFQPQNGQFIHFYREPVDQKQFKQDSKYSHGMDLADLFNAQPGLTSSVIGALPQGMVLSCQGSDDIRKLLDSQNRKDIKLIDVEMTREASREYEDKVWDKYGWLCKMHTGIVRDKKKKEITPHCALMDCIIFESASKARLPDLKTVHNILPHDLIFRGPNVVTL

[28] = Cytotoxicity counterscreen for inhibitors of SARS-CoV-2 cell entry (AID 1645845; calls by dose curve; further: nearly all actives have a fitted effect of over 50% in size)
In short: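 Expi293F/hACE2 cells seeded overnight; cpd pin-transferred in DMSO, 1 h preincubation, + media, 48 h 37 C 5% CO2; ATPLite 1step luminescence; normalized to cells and no cells.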

[29] = target: Cytochrome P450 3A4 (Homo sapiens) (UniProt P08684); experiment: qHTS Assay for Inhibitors and Substrates of Cytochrome P450 3A4 (AID 884); further: on the % scale 0 is the no-effect control and ±100 the full control effect; nearly all actives have a fitted effect of over 50% in size
In short: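 20 nM human CYP3A4 with 25 uM Luciferin-PPXE (at KM) in 200 mM KPO4, preincubated 10 min with compound; NADPH regeneration started a 60 min RT reaction. Luciferin detected by luminescence, normalized to 57 uM ketoconazole as full inhibition.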

[30] = Confirmation and Secondary Assay for Modulators of Hemoglobin Beta Chain Splicing at IVS2 654 locus (AID 910); further: % of control where 0% means no effect
In short: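 HeLa cells stably carrying EGFP interrupted by mutant beta-globin IVS2-654 intron (CMV-driven) were treated with compound for 2 days at 37C; corrected splicing was scored as total peak GFP intensity per well (488 nm excitation, 500-520 nm emission).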

[31] = qHTS Assay for Lipid Storage Modulators (AID 1519; calls by dose curve); conditions: Drosophila S3 cells, BODIPY lipid droplet/cell ratio, laser cytometry, cells loaded with oleic acid
In short: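 Cells seeded at 5,000 per well were treated with compounds over a concentration series and loaded with oleic acid (400 uM, as added). Lipid droplet fluorescence (488 nm excitation, 500-530 nm channel) was read by laser-scanning cytometry and normalized to 20 uM Triacsin C.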

[32] = target: Ubiquitin carboxyl-terminal hydrolase 1 (Homo sapiens) (UniProt O94782); experiment: Inhibitors of USP1/UAF1: Pilot qHTS (AID 504865);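 further: rhodamine fluorescence freed from ubiquitin-rhodamine substrate followed over time; top concentration of the series differs between compounds; on the % scale 0 is the no-effect control and ±100 the full control effect; nearly all actives have a fitted effect of over 35% in size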
Sequence of Ubiquitin carboxyl-terminal hydrolase 1 (Homo sapiens) (O94782 whole entry, looked up): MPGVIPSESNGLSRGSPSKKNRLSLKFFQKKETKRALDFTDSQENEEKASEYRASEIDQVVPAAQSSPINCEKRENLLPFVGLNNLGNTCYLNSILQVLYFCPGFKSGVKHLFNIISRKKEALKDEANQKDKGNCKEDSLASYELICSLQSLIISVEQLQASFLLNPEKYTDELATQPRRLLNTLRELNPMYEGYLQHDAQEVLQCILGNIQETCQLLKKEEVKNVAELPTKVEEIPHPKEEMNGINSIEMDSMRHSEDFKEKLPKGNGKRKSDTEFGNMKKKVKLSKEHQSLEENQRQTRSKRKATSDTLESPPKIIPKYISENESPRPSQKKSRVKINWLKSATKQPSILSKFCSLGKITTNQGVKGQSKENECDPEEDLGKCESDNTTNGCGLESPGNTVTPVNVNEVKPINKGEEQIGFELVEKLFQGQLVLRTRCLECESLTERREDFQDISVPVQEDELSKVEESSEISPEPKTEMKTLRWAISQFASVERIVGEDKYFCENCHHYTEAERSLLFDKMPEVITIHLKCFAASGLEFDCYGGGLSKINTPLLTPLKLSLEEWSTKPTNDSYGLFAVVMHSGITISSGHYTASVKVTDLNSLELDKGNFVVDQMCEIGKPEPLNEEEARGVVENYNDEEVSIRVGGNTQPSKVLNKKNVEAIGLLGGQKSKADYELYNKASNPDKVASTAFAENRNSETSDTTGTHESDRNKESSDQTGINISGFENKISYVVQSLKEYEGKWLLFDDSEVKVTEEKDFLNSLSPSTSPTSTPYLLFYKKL
In short: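 USP1/UAF1 complex at 1 nM preincubated 15 min at room temperature with compound, then Ub-Rho substrate added at 150 nM final. Fluorescence (480/540 nm) read kinetically in 50 mM HEPES pH 7.8, 0.5 mM EDTA, 1 mM TCEP, 0.1 mg/ml BSA, 0.01% Tween-20.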

Furin (Homo sapiens) = Furin (Homo sapiens) (UniProt P09958); experiment: Furin counterscreen qHTS for Zika virus inhibitors (AID 1347149);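 further: purified recombinant full-length human furin enzyme at 5 nM; fluorescence gain from furin cutting a BOC-RVRR-AMC peptide substrate over 15 min; top concentration of the series differs between compounds; plate controls were no-inhibitor control for no effect and no-enzyme control for full effect; nearly all actives have a fitted effect of over 70% in size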
In short: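 Fluorogenic cleavage of BOC-RVRR-AMC (2 microM final, Km ~15 µM) was monitored (ex 340, em 450 nm) at 37C after 15 min RT preincubation of 5 nM furin with compounds in HEPES pH 7.0 buffer with CaCl2 and Triton X-100. Percent inhibition was fitted to a 4-parameter Hill curve.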

C=CCN1CCC2(C)c3cc(O)ccc3CC1C2C (stereo not drawn)
inactive: outcome [1] | Potency [2] | Potency [3] | Potency [6] | Potency [8] | outcome [9] | Potency [10] | Potency [11] | Potency [12] | Potency [13] | Potency [14] | outcome [15] | outcome [16] | activation [17] 1.19% | outcome [18] | Potency [19] | outcome [20] | outcome [21] | Potency [22] | Potency [23] | Potency [24] | Potency [25] | Potency [26]
active: Potency [4] 7.08 µM | Potency [5] 12.6 µM | Potency [7] 5.62 µM

O=C1CC2OCC=C3CN4CCC56c7ccccc7N1C5C2C3CC46 (stereo not drawn)
inactive: Potency [22]

COc1ccc(Cn2ccc3ccc(C(=O)NO)cc32)cc1
inactive: Potency [27] | Potency [28]

O=C(O)CCC(CP(=O)(O)O)C(=O)O (stereo not drawn)
inactive: Potency [22]

c1ccc2sc(C3(NCC4CC4)CCCCC3)cc2c1
inactive: Potency [22]

CN(C(=O)Cc1ccc(Cl)c(Cl)c1)C(CN1CCCC1)c1cccc(N=C=S)c1 (stereo not drawn)
inactive: Potency [22]

CN1CC[C@@H]2CN3CCc4cccc(c43)[C@@H]2C1
inactive: Potency [22]

COC1C(O)C(C)O[C@@H](OC2CC[C@@]3(C)C4CC[C@]5(C)C(C6=CC(=O)OC6)CC[C@@]5(O)C4CC[C@@H]3C2)C1O (stereo partly drawn)
inactive: Potency [29] | Potency [30] | activity change, negative = inhibition ([31]; at 57.5 µM (top of the series)) 8.72% | Potency [32] | Potency (Furin (Homo sapiens)) | outcome [21] | Potency [23]
8.32%: max response ([31]; measured here: cell count channel max response)
active: Potency [25] 0.0658 µM
14.8%: max response ([31]; measured here: lipid channel max response)
